TDP1 cell noCPT – qHTS for Inhibitors of human tyrosyl-DNA phosphodiesterase 1 (TDP1): qHTS in cells in absence of CPT. DT40 Tdp1-/- hTDP1 cells, no CPT, ATP luminescence, 48 h. Potency, µM (top dose mostly 46.2 µM), for inactives: at the top dose activity change, negative = growth inhibition, actives largely listed as inhibitors. 420,000 compounds, 15% hits. AID 686978, 2013; also: potency is read from the fitted curve at half-maximal effect; nearly all actives have a fitted effect of over 55% in size
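Seeded 400 DT40-hTDP1 cells/well (vehicle DMSO, no 20 nM CPT); pinned compounds; ≥48 hr at 37 °C; CellTiter-Glo luminescence as viability measure.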
uPA surface inh – blocks generation of uPA at the cell surface. Potency, µM (highest dose often 38.3 µM), for the others: at the top dose activity change, negative = inhibition, usual class: inhibitors. cell surface uPA generation assay, qHTS. AID 540303. 330,000 compounds, 0.31% hits; active = well fitted inhibition curve with a large enough effect; inconclusive = small, poorly fitted or top-dose-only effect; inactive = no such curve, though single readings can be large or run the other way; tested in mouse RAW 264.7 cells; also: potency is read from the fitted curve at half-maximal effect; nearly all actives have a fitted effect of over 55% in size
HT1080-NT tox – kills 2HG-producing HT-1080-NT fibrosarcoma cells. HT-1080-NT fibrosarcoma viability, CellTiter-Glo ATP luminescence, 48 h. Potency, µM (series often up to 46.1 µM), for the others: top-dose activity, negative = less viability, hits mostly cytotoxic. 360,000 compounds, 1.6% hits. AID 686970;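 also: NT is the 2HG producing partner of a matched IDH1 knockdown line; potency is read from the fitted curve at half-maximal effect; 0% = DMSO-treated cells and -100% = media-only wells without cells; nearly all actives have a fitted effect of over 55% in size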
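Toxicity toward the 2HG-producing NT line was scored as %Activity, normalised to DMSO and no-cell wells, from CellTiter-Glo luminescence after 48 hours' treatment.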
IL1B secr inh – inhibitors of inflammasome signaling (IL-1 beta secretion); AID 743279; THP-1 LPS/ATP IL-1B secretion, AlphaLISA, 16 h; hits give low values; activity change, % at 57.5 µM; 360,000 compounds, 4.7% hits; in the data active = activity change below about -50%; inconclusive = mostly about -30% to -49%
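Secreted IL-1B measured by AlphaLISA bead assay after 16 h compound exposure of THP-1 cells; compounds (final up to 57.5 uM) added 1 h before LPS (250 ng/mL) and ATP (1.25 mM) stimulation; lower signal means less secretion.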
TDP1 cell CPT – DT40-hTDP1 cell growth loss with CPT | Potency, µM (highest dose often 46.2 µM), for the others: top-dose activity change, negative = growth inhibition, hits mostly inhibitors | 420,000 compounds, 12% hits | chicken DT40 Tdp1-/-;hTDP1 cells + 20 nM CPT, ATP luminescence, 48 h; also: potency is read from the fitted curve at half-maximal effect; nearly all actives have a fitted effect of over 55% in size
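Chicken DT40 Tdp1-/- cells stably complemented with human TDP1 were seeded at 400 cells/well in medium containing 20 nM camptothecin, exposed to pin-transferred compounds, and grown at 37 °C for at least 48 hr. Viability was read as ATP luminescence.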
HT1080 IDH1KD tx – toxicity to HT-1080 IDH1 knockdown cells (counter line) | HT-1080 IDH1 knockdown viability, ATP luminescence, 48 h | Potency, µM (series often up to 46.1 µM), for inactives: at the top dose activity, negative = toxicity, most hits filed as cytotoxic | 360,000 compounds, 2% hits;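 also: potency is read from the fitted curve at half-maximal effect; 0% = DMSO wells and -100% = cell-free medium wells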
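HT-1080-IDH1KD cells (IDH1 knocked down), 750/well in RPMI with 5% FBS, treated with compound 48 h at 37 degrees C. Viability by CellTiter-Glo luminescence, normalised to DMSO and no-cell wells; concentration-response curves classed.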
* hit, by the source's call; i = inactive; ? = inconclusive; · = not tested or not shown; [ ] = another dose, or the depositor's remark. This is a sample that favours compounds with a hit; in the whole collection about 19% have one here. Unless noted, calls follow the shape of the dose curve; as a rule, active = well fitted curve in the direction sought with a large enough effect; inconclusive = small, poorly fitted or top-dose-only effect, or another doubt; inactive = no such curve, though single readings can be large; an effect the other way counts as inactive or inconclusive. Unless noted, % is scaled to controls: 0 for no effect and ±100 for the full control effect.

SMILES	TDP1 cell noCPT	uPA surface inh	HT1080-NT tox	IL1B secr inh	TDP1 cell CPT	HT1080 IDH1KD tx
NS(=O)(=O)c1ccc(NC(=O)c2cnn3c2NC(=C2CC2)C=C3C(F)F)cc1	-7%	·	·	·	-27%	·
CCC1CCc2sc(C(=O)NCC(c3ccc(OC)cc3)N3CCCC3)cc2C1 (configuration not stated)	23µM*	-7%	?	?	?	?
O=C(O)CNc1ccc(S(=O)(=O)C(F)(F)F)cc1[N+](=O)[O-]	-2%	-2%	3%	44	-3%	0%
C=CCC[C@@H](Cc1ccc(F)cc1)C(=O)OC[C@@H](Cc1c[nH]c2ccccc12)NC(=O)[C@H](CC=C)CC(=O)NCCO	18µM*	-2%	5%	-21	?	-6%
Cc1ccc(C)c(N2C(=O)CC(Cc3ccc(Cl)cc3)C2=O)c1 (configuration not stated)	?	6%	0%	-5	-20%	0%
Cc1occc1C(=O)N1CCCC(N2CCN(c3cccc(C(F)(F)F)c3)CC2)C1 (configuration not stated)	13µM*	1%	-26%	-7	21µM*	-19%
CN1CCN(C(=O)c2ccc3c(c2)N(Cc2ccccc2)CCS3)CC1	?	-25%	-12%	-19	?	-13%
CC(=O)c1cccc(NCC(=O)Nc2cc(S(=O)(=O)N3CCCCC3)ccc2C)c1	?	-5%	0%	-4	16µM*	-6%
CC(=O)Nc1ccc(S[C@@H](CCN2CC[C@H](C(C)(C)C)CCC2=O)c2ccccc2)cc1	18µM*	-18%	-28%	-74*	21µM*	?
CCOC(=O)c1ccccc1NC(=O)CSc1ncc2c(n1)-c1ccccc1N(CC)S2(=O)=O	16µM*	·	·	·	?	·
O=C(Nc1ccc(Cl)c(C(F)(F)F)c1)C1CCN(S(=O)(=O)c2cccc3nonc23)CC1	5.2µM*	·	·	·	13µM*	·
Cc1ccccc1CN1c2ccccc2-c2nc(SCC(=O)c3ccccc3)ncc2S1(=O)=O	0%	·	·	·	0%	·
COc1ccccc1C(=O)Nc1nnc(SCc2cc(=O)n3ccc(C)cc3n2)s1	1%	·	·	·	0%	·
O=C(NCC1CCCO1)c1cccc(S(=O)(=O)Nc2ccc(F)cc2)c1 (configuration not stated)	-29%	?	-4%	0	-19%	-2%
CN1OC[C@@H]2CN(C(=O)NC3CCCCC3)[C@H](c3ccc(N4CCCCC4)cc3)C[C@@H]21	?	·	11%	-7	1%	13%
CC(C)CC1C(=O)N(Cc2cn(Cc3ccco3)nn2)CCS(=O)(=O)N1Cc1ccc(-c2ccc(F)nc2)cc1 (configuration not stated)	23µM*	·	-21%	?	?	-29%
O=C(Cc1cccs1)Nc1ccc(-c2nnc(-c3ccccc3)o2)cc1	-30%	3%	5%	0	-21%	23%
C=CCOc1ccc(C2OC34CCCCC3C(C#N)(C#N)C2(C#N)C(=N)O4)cc1 (configuration not stated)	6.5µM*	1%	16%	0	13µM*	9%
C=CCC[C@H](Cc1ccc(F)cc1)C(=O)OC[C@H](Cc1c[nH]c2ccccc12)NC(=O)[C@H](CC=C)CC(=O)NCCO	18µM*	-8%	-15%	?	?	-7%
CCOC(=O)c1c(C)oc2ccc(OC(=O)COc3c(F)c(F)c(F)c(F)c3F)cc12	?	10%	3%	6	-18%	12%
CC1CCCCN1S(=O)(=O)c1ccc(N(C(=O)c2cnccn2)C(C(=O)NC2CCCC2)c2cccs2)cc1 (configuration not stated)	21µM*	-2%	2%	-8	?	2%
CC1(C(=O)NCc2ccc(C(F)(F)F)cc2)CCN1Cc1cc2ccccc2o1 (configuration not stated)	18µM*	·	-18%	-15	21µM*	?
CC1CCN(S(=O)(=O)c2ccc3nc(N4CCN(c5ccc(F)cc5)CC4)ccc3c2)CC1	-23%	·	·	·	-2%	·
CCOc1ccc(C(=O)NCCS(=O)(=O)N2CCN(c3cccc(Cl)c3)CC2)cc1	-13%	·	·	·	?	·
Cc1ccc(C(=O)c2sc(Nc3ccccc3)c(C#N)c2N)cc1	?	-6%	-3%	0	?	2%
SMILES	TDP1 cell noCPT	uPA surface inh	HT1080-NT tox	IL1B secr inh	TDP1 cell CPT	HT1080 IDH1KD tx
COc1ccc(Cl)cc1S(=O)(=O)NC(C)C(=O)NCc1ccncc1 (configuration not stated)	2%	-7%	20%	0	9%	14%
Cc1nn(CC(=O)N2CCN(c3ccccc3F)CC2)c(=O)c2cccn12	-16%	·	·	·	3%	·
NC(=S)NNc1cccc2cccnc12	12µM*	-4%	?	44	6.5µM*	?
COc1cc(Br)cc(CNc2ccc(F)c([N+](=O)[O-])c2)c1O	?	0%	-26%	-95*	?	?
COc1ccc(NC(=O)c2ccco2)cc1NC(=O)c1cccc(OC(C)C)c1	12µM*	3%	-15%	-11	?	-8%
O=C(CSc1nccn1Cc1ccccc1)Nc1ccc2c(c1)OCO2	-1%	·	·	·	?	·
CC(NCc1cc(Br)ccc1OCC(N)=O)C12CC3CC(CC(C3)C1)C2 (configuration not stated)	18µM*	-27%	-20%	-61*	?	-21%
CN(C)CCN(C(=O)c1ccc(C(=O)c2ccccc2)cc1)c1nc2cc3c(cc2s1)OCO3	?	-20%	-7%	57	-20%	-6%
Cc1cn(CC(=O)NCC2CCCO2)c(=O)[nH]c1=O (configuration not stated)	0%	-3%	1%	1	-22%	-2%
C[N+](C)(CC#Cc1ccccc1)CC(=O)c1ccc(Cl)cc1	?	1%	-1%	?	?	?
O=C(Nc1ccc(-c2nc3ccccc3[nH]2)cc1)c1cccc(N2C(=O)CCC2=O)c1	12µM*	2%	0%	21	?	2%
O=c1c2ccccc2n(Cc2cccc(F)c2)c(=O)n1C1CCCC1	23µM*	-8%	-18%	16	?	-8%
